Measured values: PubChem BioAssay (EPA / NIEHS)
“And” between values parts separate entries of the source, which are not always exact repeats. Equal values may be shown once. Where a structure was tested more than once in an assay, its records may differ in their call. The source made the active and inactive calls. How the source made its calls: active means hit-call score of the fitted dose curve at least 0.9, where 1 is the maximum; inactive means score below 0.9.

Columns and labels:
[1] = BSK_hDFCGF_SRB: Viability Assessment in the BioMAP Diversity Plus: hDFCGF Assay (AID 2283061); conditions: primary human foreskin fibroblasts;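 further: cells exposed to compound for 24 h before the read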
Summary of the method: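 Primary human foreskin fibroblasts; 24 h post-dose; fixed 10% TCA, stained 0.1% SRB, A560 read; total protein as overt cytotoxicity measure; curves fit bidirectionally vs DMSO control.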

[2] = read-out: TIMP metallopeptidase inhibitor 1 (TIMP1), TIMP1 (gene 7076); experiment: BSK_hDFCGF_TIMP1: BioMAP Diversity Plus: hDFCGF Assay for TIMP metallopeptidase inhibitor 1 (TIMP1) Biomarker Activity (AID 2283062); conditions: primary human foreskin fibroblasts; actives raise or lower the signal
Summary of the method: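 ELISA readout of TIMP-1 from human dermal foreskin fibroblast cultures 24 h post-dosing. Curves were fitted in both directions against DMSO baseline, with SRB total-protein staining in parallel cultures as a cytotoxicity check.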

[3] = read-out: Monokine induced gamma interferon (MIG), CXCL9 (gene 4283); experiment: BSK_hDFCGF_MIG: BioMAP Diversity Plus: hDFCGF Assay for Monokine induced gamma interferon (MIG) Biomarker Activity (AID 2283063); conditions: primary human foreskin fibroblasts; actives raise or lower the signal
Summary of the method: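 Fibroblasts (human foreskin, primary) dosed, 24 h, MIG by ELISA; fit bidirectional vs DMSO.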

[4] = read-out: Matrix Metallopeptidase 1 (MMP1), MMP1 (gene 4312); experiment: BSK_hDFCGF_MMP1: BioMAP Diversity Plus: hDFCGF Assay for Matrix Metallopeptidase 1 (MMP1) Biomarker Activity (AID 2283064); conditions: primary human foreskin fibroblasts; actives raise or lower the signal
Summary of the method: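 Primary human foreskin fibroblasts in the hDFCGF system were dosed with test chemical, and MMP1 was measured by ELISA 24 h later. Values come from bidirectional curve fitting against the DMSO baseline.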

[5] = read-out: Vascular cell adhesion molecule 1 (VCAM1), VCAM1 (gene 7412); experiment: BSK_hDFCGF_VCAM1: BioMAP Diversity Plus: hDFCGF Assay for Vascular cell adhesion molecule 1 (VCAM1) Biomarker Activity (AID 2283065); conditions: primary human foreskin fibroblasts; actives raise or lower the signal;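 on AC50: VCAM-1 protein level quantified by ELISA after 24 h chemical exposure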
Summary of the method: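 ELISA read-out of VCAM-1 on human skin fibroblasts, 24 h post-dose; gain or loss of signal fitted bidirectionally against DMSO baseline.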

[6] = read-out: Plasminogen activator inhibitor-1 (PAI1), SERPINE1 (gene 5054); experiment: BSK_hDFCGF_PAI1: BioMAP Diversity Plus: hDFCGF Assay for Plasminogen activator inhibitor-1 (PAI1) Biomarker Activity (AID 2283066); conditions: primary human foreskin fibroblasts; actives raise or lower the signal
Summary of the method: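 Human foreskin fibroblast primary cells, 24 h chemical exposure; PAI-1 measured by ELISA. Bidirectional fitting relative to DMSO; parallel cultures stained with SRB for total protein to flag overt cytotoxicity.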

[7] = read-out: Intercellular Adhesion Molecule 1 (ICAM1), ICAM1 (gene 3383); experiment: BSK_KF3CT_ICAM1: BioMAP Diversity Plus: KF3CT Assay for Intercellular Adhesion Molecule 1 (ICAM1) Biomarker Activity (AID 2283067); conditions: primary human keratinocytes with fibroblasts; actives raise or lower the signal
Summary of the method: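 ELISA readout of ICAM-1; KF3CT human skin co-culture (keratinocytes + foreskin fibroblasts), 24 h post-dose; gain/loss fit vs DMSO baseline.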

[8] = read-out: Interferon-gamma inducible Protein 10 (IP10), CXCL10 (gene 3627); experiment: BSK_KF3CT_IP10: BioMAP Diversity Plus: KF3CT Assay for Interferon-gamma inducible Protein 10 (IP10) Biomarker Activity (AID 2283068); conditions: primary human keratinocytes with fibroblasts; actives raise or lower the signal
Summary of the method: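 Signal is secreted/surface IP-10 by ELISA in a human primary skin co-culture of keratinocytes and foreskin fibroblasts, taken 24 h post-dosing; DMSO served as negative control.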

[9] = BSK_KF3CT_SRB: Viability Assessment in the BioMAP Diversity Plus: KF3CT Assay (AID 2283069); conditions: primary human keratinocytes with fibroblasts;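 further: total protein by sulforhodamine B staining as a cytotoxicity measure; read 24 h after compound addition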
Summary of the method: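 Human primary keratinocyte plus foreskin fibroblast co-culture exposed to chemicals for 24 h. Total protein measured by 0.1% sulforhodamine B staining after 10% TCA fixation, read at 560 nm; bidirectional fitting versus DMSO baseline.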

[10] = read-out: TIMP metallopeptidase inhibitor 2 (TIMP2), TIMP2 (gene 7077); experiment: BSK_KF3CT_TIMP2: BioMAP Diversity Plus: KF3CT Assay for TIMP metallopeptidase inhibitor 2 (TIMP2) Biomarker Activity (AID 2283071); conditions: primary human keratinocytes with fibroblasts; actives raise or lower the signal
Summary of the method: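 Co-culture of human primary keratinocytes and foreskin fibroblasts, measured 24 h after chemical dosing. TIMP-2 quantified by ELISA and fitted in both directions relative to DMSO. Cytotoxicity checked in parallel cultures by SRB total-protein staining.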

[11] = read-out: C-C motif chemokine 2 (Homo sapiens) (UniProt P13500); experiment: BSK_KF3CT_MCP1: BioMAP Diversity Plus: KF3CT Assay for Monocyte Chemoattractant Protein 1 (MCP1/CCL2) Biomarker Activity (AID 2283073); conditions: primary human keratinocytes with fibroblasts; actives raise or lower the signal
Summary of the method: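 KF3CT skin co-culture (keratinocytes/foreskin fibroblasts), 24 h post-dose; MCP-1 by ELISA; gain/loss of signal fit bidirectionally vs DMSO baseline.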

[12] = read-out: Matrix Metallopeptidase 9 (MMP9), MMP9 (gene 4318); experiment: BSK_KF3CT_MMP9: BioMAP Diversity Plus: KF3CT Assay for Matrix Metallopeptidase 9 (MMP9) Biomarker Activity (AID 2283074); conditions: primary human keratinocytes with fibroblasts; actives raise or lower the signal;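 on AC50: MMP9 protein level quantified by ELISA in the co-culture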
Summary of the method: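 Keratinocyte plus foreskin fibroblast human primary skin co-culture was dosed with chemical and MMP-9 was quantified by ELISA 24 h later. Bidirectional curve fitting used DMSO as negative control and activity baseline.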

[13] = read-out: urokinase plasminogen activator (uPA), PLAU (gene 5328); experiment: BSK_KF3CT_uPA: BioMAP Diversity Plus: KF3CT Assay for urokinase plasminogen activator (uPA) Biomarker Activity (AID 2283075); conditions: primary human keratinocytes with fibroblasts; actives raise or lower the signal
Summary of the method: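 Human keratinocyte plus foreskin fibroblast primary co-culture exposed to chemical for 24 h. uPA levels were quantified by ELISA, and activity was fitted bidirectionally against a DMSO negative-control baseline.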

[14] = read-out: CD40, CD40 (gene 958); experiment: BSK_LPS_CD40: BioMAP Diversity Plus: LPS Assay for CD40 Biomarker Activity (AID 2283076); conditions: primary human HUVEC with PBMC; actives raise or lower the signal
Summary of the method: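 ELISA readout of CD40 in HUVEC/PBMC co-culture (BSK_LPS system), 24 h post-dosing; bidirectional curve fit, DMSO baseline; parallel SRB total-protein staining for cytotoxicity.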

[15] = read-out: E-selectin (Homo sapiens) (UniProt P16581); experiment: BSK_LPS_Eselectin: BioMAP Diversity Plus: LPS Assay for Eselectin Biomarker Activity (AID 2283077); conditions: primary human HUVEC with PBMC; actives raise or lower the signal
Summary of the method: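 ELISA readout of E-selectin, 24 h post-dose, HUVEC + PBMC co-culture (LPS system). Gain or loss of signal vs DMSO baseline, bidirectional fit.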

[16] = read-out: Interleukin-8 (IL8), CXCL8 (gene 3576); experiment: BSK_LPS_IL8: BioMAP Diversity Plus: LPS Assay for Interleukin-8 (IL8) Biomarker Activity (AID 2283078); conditions: primary human HUVEC with PBMC; actives raise or lower the signal
Summary of the method: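 HUVEC + PBMC co-culture, LPS-activated; test chemicals dosed, IL-8 read by ELISA at 24 h. Bidirectional curve fit vs DMSO baseline (gain or loss of signal).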

[17] = read-out: Interleukin-1 alpha (IL1a), IL1A (gene 3552); experiment: BSK_LPS_IL1a: BioMAP Diversity Plus: LPS Assay for Interleukin-1 alpha (IL1a) Biomarker Activity (AID 2283080); conditions: primary human HUVEC with PBMC; actives raise or lower the signal
Summary of the method: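 HUVEC/PBMC co-culture, LPS system; 24 h after dosing; IL-1a by ELISA; gain or loss of signal fitted bidirectionally vs DMSO baseline.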

[18] = read-out: Monocyte Chemoattractant Protein-1 (MCP1), CCL2 (gene 6347); experiment: BSK_LPS_MCP1: BioMAP Diversity Plus: LPS Assay for Monocyte Chemoattractant Protein-1 (MCP1) Biomarker Activity (AID 2283081); conditions: primary human HUVEC with PBMC; actives raise or lower the signal;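 on AC50: secreted MCP-1 protein quantified by ELISA in culture supernatant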
Summary of the method: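 ELISA read-out of MCP-1 after 24 h chemical dosing of a human umbilical vein endothelial cell/peripheral blood mononuclear cell co-culture stimulated with LPS. Gain or loss of signal fitted relative to DMSO controls.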

[19] = read-out: Interleukin-1 alpha (IL1a), IL1A (gene 3552); experiment: BSK_KF3CT_IL1a: BioMAP Diversity Plus: KF3CT Assay for Interleukin-1 alpha (IL1a) Biomarker Activity (AID 2283070); conditions: primary human keratinocytes with fibroblasts; actives raise or lower the signal
Summary of the method: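 Human keratinocyte plus foreskin fibroblast primary co-culture, sampled 24 h after chemical dosing. IL-1a measured by ELISA; responses fitted bidirectionally against DMSO baseline (negative control), so gain or loss of signal both count.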

Measured: AC50

E-selectin (Homo sapiens), sequence (P16581 whole entry, looked up): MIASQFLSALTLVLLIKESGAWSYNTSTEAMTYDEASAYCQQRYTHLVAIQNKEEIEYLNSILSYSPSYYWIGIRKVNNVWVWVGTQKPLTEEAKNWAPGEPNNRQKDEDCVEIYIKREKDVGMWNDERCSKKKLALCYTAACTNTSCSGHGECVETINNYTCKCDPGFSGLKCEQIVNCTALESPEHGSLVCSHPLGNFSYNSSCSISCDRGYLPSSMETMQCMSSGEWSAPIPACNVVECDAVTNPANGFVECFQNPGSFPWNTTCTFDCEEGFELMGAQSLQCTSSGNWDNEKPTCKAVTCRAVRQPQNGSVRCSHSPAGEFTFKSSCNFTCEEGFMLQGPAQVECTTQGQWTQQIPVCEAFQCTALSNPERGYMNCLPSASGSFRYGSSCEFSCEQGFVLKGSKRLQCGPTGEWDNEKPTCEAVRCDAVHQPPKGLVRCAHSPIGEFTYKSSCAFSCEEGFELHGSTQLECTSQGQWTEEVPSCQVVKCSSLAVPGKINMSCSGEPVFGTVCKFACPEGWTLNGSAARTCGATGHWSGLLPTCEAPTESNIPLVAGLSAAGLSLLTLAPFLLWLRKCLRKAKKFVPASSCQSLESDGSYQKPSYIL

Nc1cc([N+](=O)[O-])ccc1O
active: [1] 1.16 µM and 826 nM | [3] 1.88 µM
inactive: [2] | [3] | [4] | [5] | [6] | [7] | [8] | [9] | [10] | [11] | [12] | [13] | [14] | [15] | [16] | [17] | [18]

O=[N+]([O-])c1cc(C(F)(F)F)ccc1Cl
not listed: [19]
inactive: all other assays above

CC(=O)OCCC(C)CC(C)(C)C (stereo not given)
not listed: [15]
inactive: all other assays above

Cc1ccc(O)c(C(C)(C)C)c1
active: [1] 29.6 µM | [2] 27.6 µM | [3] 36.7 µM | [4] 33.4 µM | [5] 39.1 µM | [6] 30.7 µM | [7] 34.3 µM | [8] 37.5 µM | [9] 35.2 µM | [19] 28.9 µM | [10] 24.9 µM | [11] 36.6 µM | [12] 30.9 µM | [13] 36.6 µM | [14] 30.4 µM | [15] 30.4 µM | [16] 29.6 µM | [17] 36.2 µM | [18] 33 µM

OC[C@H]1O[C@H](O[C@]2(CCl)O[C@H](CCl)[C@@H](O)[C@@H]2O)[C@H](O)[C@@H](O)[C@H]1Cl
not listed: [19]
inactive: all other assays above

CC[Si](OC(C)=O)(OC(C)=O)OC(C)=O
active: [14] 0.626 µM
inactive: [1] | [2] | [3] | [4] | [5] | [6] | [7] | [8] | [9] | [10] | [11] | [12] | [13] | [14] | [16] | [17] | [18]
